Reference: PubChem BioAssay (EPA / NIEHS)
Results filed as inconclusive are left out. Active and inactive are the calls of the source. The calls were made as follows, unless noted: active = hit-call score of the fitted dose curve at least 0.9, where 1 is the maximum; inactive = score below 0.9.

Key:
[1] = ATG_PPRE_CIS: Attagene CIS-FACTORIAL HepG2 Assay for human Peroxisome Proliferator-activated Response Element (PPRE) (AID 2282958); settings: HepG2 PPRE cis-element reporter, Attagene transcription factor profiling; actives raise or lower the signal
Outline: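 DMSO served as negative control and baseline for bidirectional curve fitting. Signal came from PPRE-regulated reporter mRNA in HepG2 cells, measured 24 h post-dosing by RT-PCR, 6-FAM primer extension and capillary electrophoresis.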

[2] = ATG_Sox_CIS: Attagene CIS-FACTORIAL HepG2 Assay for human SRY-box transcription factor (SOX) (AID 2282960); settings: HepG2 Attagene cis-factorial SOX reporter, mRNA; actives raise or lower the signal
Outline: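 Fluorescence-labelled cDNA fragments from reporter transcripts, sized by CE, give the signal. Cells: HepG2, transiently transfected with cis-regulated reporter units. Exposure 24 h; DMSO negative control; bidirectional curve fitting.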

[3] = target: Transcription factor Sp1 (Homo sapiens) (UniProt P08047); experiment: ATG_Sp1_CIS: Attagene CIS-FACTORIAL HepG2 Assay for human Specificity Protein 1 (Sp1) (AID 2282961); settings: HepG2 Sp1 cis-reporter transcription, actives raise or lower the signal
Chain of Transcription factor Sp1 (Homo sapiens) (P08047 whole entry, looked up): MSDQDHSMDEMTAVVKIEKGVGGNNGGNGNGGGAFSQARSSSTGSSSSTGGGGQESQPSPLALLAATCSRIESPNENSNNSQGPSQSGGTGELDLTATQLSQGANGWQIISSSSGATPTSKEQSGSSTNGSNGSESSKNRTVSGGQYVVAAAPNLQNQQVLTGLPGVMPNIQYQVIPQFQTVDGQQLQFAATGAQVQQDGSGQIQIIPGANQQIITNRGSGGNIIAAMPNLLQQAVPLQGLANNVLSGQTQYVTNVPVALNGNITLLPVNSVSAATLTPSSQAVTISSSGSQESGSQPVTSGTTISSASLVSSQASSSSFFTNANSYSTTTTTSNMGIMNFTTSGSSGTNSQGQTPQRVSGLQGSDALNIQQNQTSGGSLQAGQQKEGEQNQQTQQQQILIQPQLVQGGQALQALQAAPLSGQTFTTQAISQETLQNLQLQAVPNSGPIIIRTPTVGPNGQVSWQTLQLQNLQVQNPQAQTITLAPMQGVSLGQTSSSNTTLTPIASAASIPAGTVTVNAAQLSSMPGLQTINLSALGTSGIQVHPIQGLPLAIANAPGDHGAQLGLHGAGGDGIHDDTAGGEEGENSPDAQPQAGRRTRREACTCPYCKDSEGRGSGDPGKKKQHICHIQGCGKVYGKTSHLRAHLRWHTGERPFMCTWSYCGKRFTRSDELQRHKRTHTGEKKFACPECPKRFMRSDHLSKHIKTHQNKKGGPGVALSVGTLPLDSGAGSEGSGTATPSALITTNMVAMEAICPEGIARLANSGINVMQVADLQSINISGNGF
Outline: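 Chemicals are dosed onto HepG2 cells transfected with multiple cis-promoter reporter constructs, and after 24 h reporter RNA is reverse-transcribed, PCR-amplified and resolved by capillary electrophoresis for fluorescence quantitation; activity is scored up or down against DMSO.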

[4] = ATG_SREBP_CIS: Attagene CIS-FACTORIAL HepG2 Assay for human Sterol Regulatory Element Binding (SREBP) (AID 2282962); settings: HepG2 Attagene cis-factorial SREBP reporter, mRNA; actives raise or lower the signal
Outline: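 Twenty-four hours after chemical dosing of transfected HepG2 cultures, reporter RNA was converted to cDNA, amplified, end-labelled with 6-FAM and resolved by capillary electrophoresis. Responses were fitted relative to DMSO.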

[5] = target: Signal transducer and activator of transcription 3 (Homo sapiens) (UniProt P40763); experiment: ATG_STAT3_CIS: Attagene CIS-FACTORIAL HepG2 Assay for human Signal Transducer and Activator of Transcription 3 (STAT3) (AID 2282963); settings: HepG2, Attagene cis-factorial STAT3 reporter transcription; actives raise or lower the signal
Chain of Signal transducer and activator of transcription 3 (Homo sapiens) (P40763 whole entry, looked up): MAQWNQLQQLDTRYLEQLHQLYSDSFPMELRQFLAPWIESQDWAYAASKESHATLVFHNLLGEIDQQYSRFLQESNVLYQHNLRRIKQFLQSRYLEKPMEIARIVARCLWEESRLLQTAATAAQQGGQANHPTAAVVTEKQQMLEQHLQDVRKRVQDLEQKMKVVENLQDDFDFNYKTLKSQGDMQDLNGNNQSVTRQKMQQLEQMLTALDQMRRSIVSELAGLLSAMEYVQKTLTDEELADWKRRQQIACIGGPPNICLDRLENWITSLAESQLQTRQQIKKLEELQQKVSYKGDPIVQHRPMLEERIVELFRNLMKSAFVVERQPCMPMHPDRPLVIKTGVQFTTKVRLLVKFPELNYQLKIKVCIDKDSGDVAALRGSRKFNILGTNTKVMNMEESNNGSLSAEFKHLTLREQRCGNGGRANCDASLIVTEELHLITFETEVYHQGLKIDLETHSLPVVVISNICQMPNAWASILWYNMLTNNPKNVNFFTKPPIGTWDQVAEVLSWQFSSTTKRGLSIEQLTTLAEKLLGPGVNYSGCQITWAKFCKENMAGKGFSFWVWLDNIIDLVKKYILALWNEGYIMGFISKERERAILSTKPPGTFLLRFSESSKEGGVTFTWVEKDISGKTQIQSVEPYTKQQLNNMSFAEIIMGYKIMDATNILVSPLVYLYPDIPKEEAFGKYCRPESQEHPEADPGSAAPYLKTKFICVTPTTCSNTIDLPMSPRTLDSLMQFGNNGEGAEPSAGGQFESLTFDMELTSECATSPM
Outline: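 After a 24 h compound incubation, total RNA from MRTU-transfected HepG2 cells was converted to cDNA and reporter sequences PCR-amplified, labelled and profiled by capillary electrophoresis. Gain and loss of signal were referenced to DMSO.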

[6] = ATG_TA_CIS: Attagene CIS-FACTORIAL HepG2 Assay for human TA Basal Promoter (AID 2282964); settings: HepG2 Attagene CIS-factorial TA basal promoter reporter; actives raise or lower the signal
Outline: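 Cis-factorial format in HepG2: reporters report endogenous factors, not chimeric Gal4 fusions. After 24 h treatment, reporter transcripts were measured by RT-PCR-capillary electrophoresis fluorescence, analysed bidirectionally versus DMSO.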

[7] = ATG_TCF_b_cat_CIS: Attagene CIS-FACTORIAL HepG2 Assay for human T-Cell-Factor with beta-catenin (TCF/b-cat) (AID 2282965); settings: HepG2 TCF/beta-catenin cis-reporter transcription, actives raise or lower the signal
Outline: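 Endogenous TCF/LEF activity read as reporter transcript level via RT-PCR and capillary electrophoresis fluorescence in transfected HepG2, 24 h exposure; gain or loss of signal fitted against DMSO controls.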

[8] = ATG_TAL_CIS: Attagene CIS-FACTORIAL HepG2 Assay for human TAL Basal Promoter (AID 2282966); settings: HepG2 Attagene cis-factorial TAL promoter reporter; actives raise or lower the signal;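 also: background control endpoint measuring basal TAL promoter reporter mRNA not a specific factor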
Outline: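 HepG2 cells transiently transfected with multiplexed cis-promoter reporter units, dosed 24 h. Reporter mRNA quantified by RT-PCR, 6-FAM labelling, HpaI digestion and capillary electrophoresis; TAL basal promoter serves as background control, fitted bidirectionally versus DMSO.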

[9] = ATG_TGFb_CIS: Attagene CIS-FACTORIAL HepG2 Assay for human Transforming Growth Factor (TGF) (AID 2282967); settings: HepG2 Attagene CIS TGFb reporter, mRNA transcription; actives raise or lower the signal
Outline: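 Multiplexed cis-reporter HepG2 system, 24 h treatment; mRNA induction read by fluorescence after RT-PCR and CE; DMSO negative control, bidirectional curve fitting.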

[10] = ATG_VDRE_CIS: Attagene CIS-FACTORIAL HepG2 Assay for human Vitamin D Receptor Element (VDRE) (AID 2282968); settings: HepG2 VDRE cis-reporter transcription, actives raise or lower the signal
Outline: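 In transiently transfected HepG2 liver cells, gain or loss of reporter mRNA after 24 h exposure is scored relative to DMSO, using fluorescence detection by capillary electrophoresis of RT-PCR products.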

[11] = target: X-box-binding protein 1 (Homo sapiens) (UniProt P17861); experiment: ATG_Xbp1_CIS: Attagene CIS-FACTORIAL HepG2 Assay for human X-box Binding Protein 1 (XBP1) (AID 2282972); settings: HepG2 XBP1 cis-element reporter, Attagene multiplex; actives raise or lower the signal
Chain of X-box-binding protein 1 (Homo sapiens) (P17861 whole entry, looked up): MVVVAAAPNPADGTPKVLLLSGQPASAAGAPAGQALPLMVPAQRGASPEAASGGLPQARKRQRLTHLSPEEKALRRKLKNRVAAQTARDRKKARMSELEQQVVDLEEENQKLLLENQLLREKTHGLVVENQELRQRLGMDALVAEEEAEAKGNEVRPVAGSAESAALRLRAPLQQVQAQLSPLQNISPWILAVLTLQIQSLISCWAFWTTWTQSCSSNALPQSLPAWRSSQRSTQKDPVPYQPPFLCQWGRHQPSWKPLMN
Outline: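 After a 24-hour chemical exposure of HepG2 cells carrying cis-regulated reporters, reporter mRNA levels are assessed. Quantification uses RT-PCR, 6-FAM labelling and capillary electrophoresis. Gain- or loss-of-signal is fitted against DMSO.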

[12] = ATG_M_19_TRANS: Attagene TRANS-FACTORIAL HepG2 Assay for M19 Transcription Factor (Internal Marker) (AID 2282974; active = hit-call score of the fitted dose curve at least 0.9, where 1 is the maximum); settings: HepG2 Attagene TRANS-FACTORIAL M19 internal marker reporter
Outline: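 Multiplexed TRANS format: HepG2 liver cells bearing transient GAL4-UAS reporter units, chemical treatment 24 h, reporter transcripts quantified by RT-PCR plus capillary electrophoresis. DMSO defines baseline.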

[13] = target: Glucocorticoid receptor (Homo sapiens) (UniProt P04150); experiment: ATG_GR_TRANS: Attagene TRANS-FACTORIAL HepG2 Assay for human Glucocorticoid Receptor (GR) (AID 2282978; active = hit-call score of the fitted dose curve at least 0.9, where 1 is the maximum;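 also: activators score as hits since higher reporter transcript over DMSO is fitted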); settings: HepG2 Attagene TRANS GR reporter, mRNA transcription
Chain of Glucocorticoid receptor (Homo sapiens) (P04150 whole entry, looked up, the tested form may be a part): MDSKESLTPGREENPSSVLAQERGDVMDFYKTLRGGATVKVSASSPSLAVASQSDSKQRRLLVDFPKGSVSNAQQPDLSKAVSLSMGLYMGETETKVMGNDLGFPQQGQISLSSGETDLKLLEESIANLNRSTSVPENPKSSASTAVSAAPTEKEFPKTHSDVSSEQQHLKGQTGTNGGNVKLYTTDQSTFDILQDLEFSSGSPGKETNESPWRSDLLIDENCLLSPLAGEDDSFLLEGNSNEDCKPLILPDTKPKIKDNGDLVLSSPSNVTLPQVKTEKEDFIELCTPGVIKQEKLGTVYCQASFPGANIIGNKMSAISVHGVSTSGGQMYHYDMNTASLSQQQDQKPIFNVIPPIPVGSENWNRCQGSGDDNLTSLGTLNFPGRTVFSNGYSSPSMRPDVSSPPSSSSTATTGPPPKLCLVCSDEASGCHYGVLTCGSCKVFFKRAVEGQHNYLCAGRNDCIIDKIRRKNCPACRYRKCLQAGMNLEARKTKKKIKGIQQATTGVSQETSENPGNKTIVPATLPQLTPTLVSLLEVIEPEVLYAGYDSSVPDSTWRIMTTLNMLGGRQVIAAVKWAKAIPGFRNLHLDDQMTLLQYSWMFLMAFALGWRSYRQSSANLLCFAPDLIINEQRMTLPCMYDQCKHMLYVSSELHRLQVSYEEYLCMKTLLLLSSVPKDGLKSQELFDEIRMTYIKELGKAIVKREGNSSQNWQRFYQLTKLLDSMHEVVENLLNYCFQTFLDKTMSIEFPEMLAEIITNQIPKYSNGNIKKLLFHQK
Outline: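 Transiently transfected HepG2 cells express chimeric NR-GAL4 proteins acting on GAL4-UAS reporter units. Compounds are applied for 24 h. mRNA induction over DMSO is measured by capillary electrophoresis.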

[14] = ATG_RORE_CIS: Attagene CIS-FACTORIAL HepG2 Assay for human RAR-related Orphan Receptor Element (RORE) (AID 2282959); settings: HepG2 Attagene cis-factorial RORE reporter, mRNA; actives raise or lower the signal
Outline: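 Transfect HepG2 with MRTUs; treat 24 h; extract RNA; RT with oligo(dT); PCR with reporter-specific primers; 6-FAM primer extension; HpaI digest 2 h at 37 C; capillary electrophoresis. Fit vs DMSO, bidirectional.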

[15] = target: Estrogen-related receptor gamma (Homo sapiens) (UniProt P62508); experiment: ATG_ERRg_TRANS: Attagene TRANS-FACTORIAL HepG2 Assay for human Estrogen-Related Receptor gamma (ERRg) (AID 2282977; active = hit-call score of the fitted dose curve at least 0.9, where 1 is the maximum;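 also: hits increase reporter signal over DMSO so potencies reflect activators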); settings: HepG2 Attagene TRANS reporter, ERRg transactivation
Chain of Estrogen-related receptor gamma (Homo sapiens) (P62508 whole entry, looked up, the tested form may be a part): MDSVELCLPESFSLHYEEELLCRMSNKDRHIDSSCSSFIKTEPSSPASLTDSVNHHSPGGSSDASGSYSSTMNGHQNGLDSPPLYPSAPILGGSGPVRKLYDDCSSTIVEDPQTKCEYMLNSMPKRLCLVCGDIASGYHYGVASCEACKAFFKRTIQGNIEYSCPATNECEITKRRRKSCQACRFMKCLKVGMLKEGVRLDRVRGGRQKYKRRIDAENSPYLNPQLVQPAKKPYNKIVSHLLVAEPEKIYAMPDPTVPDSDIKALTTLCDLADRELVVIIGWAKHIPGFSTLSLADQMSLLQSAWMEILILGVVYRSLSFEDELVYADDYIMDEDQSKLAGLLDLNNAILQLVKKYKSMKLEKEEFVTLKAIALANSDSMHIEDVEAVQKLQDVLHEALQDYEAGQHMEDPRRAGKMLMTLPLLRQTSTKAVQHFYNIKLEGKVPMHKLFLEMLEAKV
Outline: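 HepG2 cells transiently transfected with multiplexed GAL4-UAS reporter units and chimeric NR-Gal4 constructs were exposed to test chemicals for 24 h. Reporter mRNA was measured by RT-PCR, 6-FAM primer extension, HpaI digestion and capillary electrophoresis; gain-of-signal versus DMSO.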

[16] = ATG_GAL4_TRANS: Attagene TRANS-FACTORIAL HepG2 Assay for GAL4 (Internal Marker) (AID 2282976; active = hit-call score of the fitted dose curve at least 0.9, where 1 is the maximum); settings: HepG2 Attagene TRANS GAL4 internal marker reporter
Outline: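 Background-control readout: GAL4-UAS reporter transcript in transiently transfected HepG2 cells after 24 h compound exposure. Measured by RT-PCR, 6-FAM primer extension, HpaI digest and capillary electrophoresis; gain-of-signal fit versus DMSO.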

[17] = target: Nuclear receptor subfamily 1 group I member 3 (Homo sapiens) (UniProt Q14994); experiment: ATG_CAR_TRANS: Attagene TRANS-FACTORIAL HepG2 Assay for human Constitutive Androstane Receptor (CAR) (AID 2282969; active = hit-call score of the fitted dose curve at least 0.9, where 1 is the maximum;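 also: activators raise reporter mRNA above DMSO so AC50 marks induction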); settings: HepG2 Attagene TRANS-FACTORIAL CAR reporter
Chain of Nuclear receptor subfamily 1 group I member 3 (Homo sapiens) (Q14994 whole entry, looked up, the tested form may be a part): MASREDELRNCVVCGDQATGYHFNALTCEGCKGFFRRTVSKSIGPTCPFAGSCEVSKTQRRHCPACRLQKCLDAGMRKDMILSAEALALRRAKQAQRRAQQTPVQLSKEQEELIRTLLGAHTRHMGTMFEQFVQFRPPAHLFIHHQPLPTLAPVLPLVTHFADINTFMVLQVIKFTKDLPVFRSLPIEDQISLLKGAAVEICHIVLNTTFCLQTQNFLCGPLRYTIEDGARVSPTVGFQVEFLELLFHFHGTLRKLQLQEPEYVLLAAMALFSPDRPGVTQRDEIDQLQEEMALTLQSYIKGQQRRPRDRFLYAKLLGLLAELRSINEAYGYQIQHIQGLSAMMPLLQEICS
Outline: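 Readout is reporter mRNA induction, quantified by fluorescent primer extension and capillary electrophoresis after RT-PCR. Cells were HepG2 transiently carrying chimeric NR-Gal4 constructs with GAL4-UAS reporters, treated for 24 h; activity scored upward from DMSO.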

[18] = target: Estrogen receptor (Homo sapiens) (UniProt P03372); experiment: ATG_ERa_TRANS: Attagene TRANS-FACTORIAL HepG2 Assay for human Estrogen Receptor alpha (ERa) (AID 2282970; active = hit-call score of the fitted dose curve at least 0.9, where 1 is the maximum); settings: HepG2 Attagene TRANS ERa GAL4 reporter, mRNA
Chain of Estrogen receptor (Homo sapiens) (P03372 whole entry, looked up, the tested form may be a part): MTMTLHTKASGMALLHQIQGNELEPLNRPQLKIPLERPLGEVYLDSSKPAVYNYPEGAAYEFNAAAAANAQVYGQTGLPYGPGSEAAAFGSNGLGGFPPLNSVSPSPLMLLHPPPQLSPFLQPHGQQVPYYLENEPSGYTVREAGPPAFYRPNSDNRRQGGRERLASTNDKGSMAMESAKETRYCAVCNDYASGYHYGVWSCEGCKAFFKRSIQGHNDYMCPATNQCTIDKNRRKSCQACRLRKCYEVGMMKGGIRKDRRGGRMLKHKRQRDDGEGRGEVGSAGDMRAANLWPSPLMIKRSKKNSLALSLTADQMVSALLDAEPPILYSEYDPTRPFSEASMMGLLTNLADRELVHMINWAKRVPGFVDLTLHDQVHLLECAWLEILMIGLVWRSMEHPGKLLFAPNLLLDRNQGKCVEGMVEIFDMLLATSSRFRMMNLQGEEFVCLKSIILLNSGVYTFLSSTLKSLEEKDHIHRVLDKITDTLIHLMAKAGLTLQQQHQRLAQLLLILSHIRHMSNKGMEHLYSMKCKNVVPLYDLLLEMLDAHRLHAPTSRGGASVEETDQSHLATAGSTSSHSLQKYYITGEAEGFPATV
Outline: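 HepG2 cells transiently transfected with multiplexed GAL4-UAS reporter units read out chimeric NR-Gal4 activity. After 24 h compound exposure, reporter mRNA was quantified by RT-PCR, 6-FAM labeling, HpaI digestion and capillary electrophoresis, relative to DMSO.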

[19] = ATG_PXRE_CIS: Attagene CIS-FACTORIAL HepG2 Assay for human Pregnane X Receptor Element (PXRE) (AID 2282957); settings: HepG2 Attagene CIS-FACTORIAL PXRE reporter, mRNA; actives raise or lower the signal
Outline: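 HepG2 cells transiently transfected with cis-element-driven multiplexed reporter units; after 24 h chemical exposure, reporter mRNA measured by RT-PCR, 6-FAM labelling, HpaI digestion and capillary electrophoresis. Bidirectional fitting relative to DMSO.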

Measured: AC50

CC(C)(C)c1ccc(CCC=O)cc1
active: [7] 162 µM
not listed: [14] | [15] | [16] | [17] | [18] | [19]
inactive: all other assays above

CC1=NN(c2ccccc2)C(=O)C1
not listed: [3] | [6] | [10] | [15] | [16] | [17] | [18] | [19]
inactive: all other assays above

CCCCc1oc2ccccc2c1C(=O)c1cc(I)c(OCCN(CC)CC)c(I)c1
active: [2] 128 µM | [3] 130 µM | [6] 19.8 µM | [8] 26.1 µM | [10] 9.14 µM | [11] 26.4 µM
inactive: [1] | [14] | [5] | [9] | [12] | [15] | [13]

c1ccc(CNc2ncnc3c2ncn3C2CCCCO2)cc1 (stereo not drawn)
active: [10] 22.9 µM
not listed: [12] | [15] | [16] | [17] | [18] | [19]
inactive: all other assays above

CC1CCC(CO)CC1 (stereo not drawn)
not listed: [1] | [3] | [12] | [14] | [15] | [17] | [18] | [19]
inactive: all other assays above

O=C1OC(=O)c2cc(-c3ccc4c(c3)C(=O)OC4=O)ccc21
not listed: [13] | [14] | [15] | [19]
inactive: all other assays above

COC(=O)C(F)(F)C(F)(F)C(F)(F)F
not listed: [7] | [10] | [14] | [15] | [17] | [19]
inactive: all other assays above

O=C1NS(=O)(=O)c2ccccc21
not listed: [7] | [10] | [13] | [15] | [17] | [18] | [19]
inactive: all other assays above

O=S(=O)(O)c1ccc2cc(O)ccc2c1
not listed: [1] | [3] | [7] | [14] | [15] | [16] | [18]
inactive: all other assays above
